According to paper PMC4336329 (PLoS ONE, 2015):
Hit rate of the full screen: of about 310,000 compounds, about 2,200 (0.71%) showed an effect of 50% or more. Effects have a minus sign here. The list comes from a sample in which strong results are over-represented; it also holds similar structures and randomly drawn compounds.

Molecular target: human ether-à-go-go-related gene (hERG) potassium channel (human, UniProt Q12809)
Test: primary screen, population patch clamp on CHO cells stably expressing hERG; higher = less effect of the substance

Sequence of human ether-à-go-go-related gene (hERG) potassium channel (Q12809 whole entry, looked up): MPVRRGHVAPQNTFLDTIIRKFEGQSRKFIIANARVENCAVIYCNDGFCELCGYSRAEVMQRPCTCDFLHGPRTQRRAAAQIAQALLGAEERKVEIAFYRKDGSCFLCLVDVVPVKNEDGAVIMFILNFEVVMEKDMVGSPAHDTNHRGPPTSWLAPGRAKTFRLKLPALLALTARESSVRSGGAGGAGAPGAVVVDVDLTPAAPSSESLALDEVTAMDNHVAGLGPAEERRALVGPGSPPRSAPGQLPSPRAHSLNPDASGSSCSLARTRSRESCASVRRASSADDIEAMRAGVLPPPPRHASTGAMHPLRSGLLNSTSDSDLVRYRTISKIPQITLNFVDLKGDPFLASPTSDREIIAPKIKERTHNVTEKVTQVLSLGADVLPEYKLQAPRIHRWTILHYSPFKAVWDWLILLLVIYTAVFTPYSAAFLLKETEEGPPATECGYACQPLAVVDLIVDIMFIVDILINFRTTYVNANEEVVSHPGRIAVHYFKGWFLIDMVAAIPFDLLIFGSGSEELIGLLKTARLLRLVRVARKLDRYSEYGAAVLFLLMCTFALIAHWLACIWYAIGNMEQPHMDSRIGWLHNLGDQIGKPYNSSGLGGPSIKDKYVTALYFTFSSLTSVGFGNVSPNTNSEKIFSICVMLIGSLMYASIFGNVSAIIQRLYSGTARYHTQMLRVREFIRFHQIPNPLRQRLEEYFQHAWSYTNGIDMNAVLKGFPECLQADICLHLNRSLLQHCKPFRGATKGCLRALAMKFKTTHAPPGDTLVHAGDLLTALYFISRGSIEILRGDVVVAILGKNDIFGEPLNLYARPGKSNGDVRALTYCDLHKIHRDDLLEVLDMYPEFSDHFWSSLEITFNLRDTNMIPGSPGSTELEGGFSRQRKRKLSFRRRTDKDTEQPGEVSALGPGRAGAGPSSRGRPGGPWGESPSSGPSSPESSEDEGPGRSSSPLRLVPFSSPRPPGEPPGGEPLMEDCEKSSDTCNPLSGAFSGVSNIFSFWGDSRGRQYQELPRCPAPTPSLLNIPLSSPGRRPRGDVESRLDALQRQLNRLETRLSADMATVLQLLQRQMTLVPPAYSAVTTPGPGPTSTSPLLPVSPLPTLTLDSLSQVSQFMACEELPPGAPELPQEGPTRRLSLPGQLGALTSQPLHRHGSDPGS

Row | Compound | hERG current change (%, negative = inhibition) at 1uM
1 | OCC1(CCCc2ccccc2)CCN(Cc2ccc(F)cc2)CC1 | -25.3%
2 | CCOc1ccc(C(=O)N2CCN(c3ccccc3)CC2)cc1 | -0.559%
3 | COC(=O)c1[nH]c2ccc(Cl)cc2c1NC(=O)CCN1CCN(C2CCCCC2)CC1 | -69.5%
4 | COc1ccc(CN2C3CCC2CC(NC(=O)c2cccc(F)c2)C3)cc1 (centres unmarked) | -81.1%
5 | Oc1ccccc1-[n+]1c(-c2ccccc2)cc(-c2ccccc2)cc1-c1ccccc1.[O-][Cl+3]([O-])([O-])[O-] | -40.5%
6 | CN(C)c1ccc(N=C/C=C2\N(C)c3ccccc3C2(C)C)cc1 | -84.7%
7 | O=C1[C@H]2[C@@H](C(=O)N1c1cc(Cl)cc(Cl)c1)[C@]1(C(=O)Nc3ccccc31)N1CCC[C@@H]21 | 4.86%
8 | CCOC(=O)C1(CCOc2ccccc2)CCN(Cc2cccc(OC)c2O)CC1 | -54.1%
9 | CN1C2C=C(N(CCc3ccccc3)C(=O)c3ccc(Cl)cc3)CC1CC2.Cl (centres unmarked) | -19.7%
10 | Cc1ccc(C(=O)N/C(=C\c2ccc(Cl)cc2)C(=O)NCC2CCCO2)cc1 (centres unmarked) | -38.7%
11 | COc1cccc(-c2nc(OC(C)C)c3ccccc3n2)c1 | 7.09%
12 | CSC(=NC#N)N1CCN(c2ccccc2)CC1 | 6.71%
13 | Cc1cc(=O)[nH]c(/N=C(\N)Nc2ccc(SC(F)F)cc2)n1 | 1.96%
14 | Cn1nnnc1Sc1ncnc2scc(-c3cccc(S(C)(=O)=O)c3)c12 | 12.6%
15 | COc1ccc(S(=O)(=O)N2CCCC(N(C)CCc3ccccc3)C2)cc1OC (centres unmarked) | -26.5%
16 | O=C(CN1CCOCC1)NCC(=O)Nc1ccc(Br)cc1C(=O)c1ccccc1 | -20%
17 | O=C(CN(Cc1ccccc1Cl)C(=O)CN1C(=O)CSc2ccccc21)NC1CC1 | -30.7%
18 | C=CCNC(=S)N1CCN(CCN=Cc2c(C)[nH]n(-c3ccc([N+](=O)[O-])cc3)c2=O)CC1 | -27.3%
19 | O=[N+]([O-])c1ccc(-c2nc(Nc3ccc(O)cc3)c3ccccc3n2)cc1 | 13%
20 | OCCC1CN(Cc2ccn[nH]2)CCN1Cc1ccc(F)c(F)c1 (centres unmarked) | 8.07%
21 | CNC(=S)N(CCc1c(C)[nH]c2ccc(C)cc12)Cc1ccco1 | -2.69%
22 | C=C(C)Cn1c(SCC#N)nc2ccccc2c1=O | 3.85%

Row | Compound | hERG current change (%, negative = inhibition) at 1uM
23 | CCc1ccc2oc(C(=O)N3CCN(c4ccccc4OC)CC3)cc(=O)c2c1 | -57.4%
24 | O=C(O)Cc1ccc(O)c(F)c1 | 4.7%
25 | CO/N=C(\Cn1ncc(NC2CCCCC2)c(Br)c1=O)c1ccc(Cl)cc1 | -1.74%
26 | COc1cccc(C(=O)Nc2ccc(Cl)c(C(F)(F)F)c2)c1 | 8.09%
27 | S=C(Nc1ccc(Cl)cc1Cl)Nc1ccccc1Oc1ccccc1 | 12.4%
28 | Cc1ccc(-c2csc(N3CCC(NS(=O)(=O)c4ccc5c(c4)OCCO5)CC3)n2)cc1 | 9.83%
29 | CN1CC(C(=O)c2ccc([N+](=O)[O-])cc2)C(c2ccc(Cl)cc2)C1 (centres unmarked) | -77.1%
30 | Cc1ccccc1NCc1ccc(O)c2ncccc12 | 8.46%
31 | C[C@H](NC(=O)c1nc[nH]c1C(=O)N[C@@H](CCCCNC(=O)OC(C)(C)C)C(=O)OC(C)(C)C)c1ccccc1 | 19.1%
32 | CN1CCN(c2ccc(Cl)cc2NC(=O)CCN2C(=O)c3ccccc3C2=O)CC1 | 6.75%
33 | CCCC[C@@H]1C[C@H]1[C@@H](NC(=O)c1ccco1)c1ccc(Cl)cc1 | 6.22%
34 | CN1C[C@@H]2C[C@@H](c3cccn3-c3nccs3)N3CCC[C@@]23C1=O | 1.26%
35 | O=C(Nc1cccc(C(=O)O)c1)/C(=C\c1ccc2c(c1)OCO2)NC(=O)c1ccccc1 | 3.01%
36 | O=C(NCCCN1CCN(c2ccccc2F)CC1)Nc1ccccc1[N+](=O)[O-] | -51.1%
37 | O=C(Nc1cc(C(=O)N2CCOCC2)ccc1N1CCCC1)c1cccs1 | -78.2%
38 | O=Cc1cn(Cc2ccc(F)cc2)c2ccccc12 | 14.4%
39 | COc1ccc2[nH]cc(C(O)CN3CCN(c4ccccc4F)CC3)c2c1 (centres unmarked) | 8.35%
40 | COc1ccc(C(=O)NC2CC2)cc1OC1CCN(Cc2ccccc2)CC1 | -82.9%
41 | S=c1[nH]nc(-c2ccncc2)n1/N=C/c1cccc(Cl)c1 | 8.7%
42 | Cc1ccc(C(=O)NC2CCN(CCCC(=O)c3ccc(F)cc3)CC2)cc1 | -72.9%
43 | O=C(COC(=O)Cc1ccc(Br)cc1)NC1CCCCCC1 | 11.4%
44 | CC1(c2nnc(-c3ccncc3)o2)CC(c2ccccc2)=NO1 (centres unmarked) | 16.4%

Row | Compound | hERG current change (%, negative = inhibition) at 1uM
45 | O=C(NC1CC2CCCC(C1)N2Cc1ccc(F)cc1)c1ccc(F)cc1 (centres unmarked) | -38.3%
46 | CN(C)c1ccc(/C=C(\NC(=O)c2ccccc2)C(=O)NCc2ccncc2)cc1 | 4.78%
47 | COc1ccc2c(c1OC)CN(C)CCc1cc3c(cc1C(=O)C2)OCO3 | -84%
48 | COc1cccc(OC)c1OCCCCN1CCCCC1.O=C(O)C(=O)O | 9.21%
49 | CCc1cc2c(N3CCCCC3)ncnc2s1.Cl | 5.54%
50 | COc1cc2c(c(OC)c1OC)-c1c(cc(OC)c(OC)c1OC)C[C@H](C)[C@H](C)C2 | -22.5%
51 | CCCn1cc(CN2CCCC(C(=O)c3cccc(OC)c3)C2)c(C)n1 (centres unmarked) | -14.5%
52 | CCN(CC)CCN(C(=O)c1ccc(C(=O)c2ccccc2)cc1)c1nc2c(OC)cccc2s1.Cl | -33%
53 | CCOC(=O)C1(CCc2ccccc2)CCN(Cc2nccn2CC)CC1 | -47.2%
54 | CCc1ccc(-c2cc(C)no2)cc1S(=O)(=O)N1CCN(C(=O)c2ccco2)CC1 | -4.73%
55 | CSc1ccc(CN(C)CC(=O)NCc2ccccc2)cc1 | -11.1%
56 | CC(=O)OCCNc1cc(SC(C)C)c2nonc2c1[N+](=O)[O-] | 3.63%
57 | O=C(Nc1cccc(C(F)(F)F)c1)c1csc(-c2ccncc2)n1 | -82.4%
58 | Cc1cc(C)cc(Nc2nc3c(S(=O)(=O)c4ccccc4)nnn3c3ccccc23)c1 | 11.3%
59 | CC(C)c1ccc2c(c1)[C@H]1OCC[C@H]1[C@@H](c1cccs1)N2 | 4.11%
60 | Cc1cccc(NCc2nc3ccccc3n2Cc2ccccc2)c1 | 12%
61 | CCOc1ccc(CN(C)CC(=O)NCc2ccccc2)cc1 | -82.3%
62 | CCOC(=O)C1(Cc2ccc(Cl)cc2)CCN(Cc2cnc(N)nc2)CC1 | -60.6%
63 | O=C(c1ccc(F)cc1)C1CCN(C(=O)c2ccc(F)cc2)CC1 | 2.31%
64 | CCCn1c(N2CCN(CC(=O)NCc3cccs3)CC2)nc2ccccc21 | -62.7%
65 | Fc1cccc(Cc2noc(CN3CCOCC3)n2)c1 | 10.8%
66 | Cc1ccc(NC(=O)CN(C)C(=O)CSc2nc(C)cs2)cc1 | 3.7%

Row | Compound | hERG current change (%, negative = inhibition) at 1uM
67 | COc1ccc(-n2c(SCC(=O)NCC3CCCO3)nc3n[nH]c(C)c3c2=N)cc1 (centres unmarked) | 7.29%
68 | CN(C)C1=NC[C@H](Cc2ccccc2)N1CCCC1CCCCC1 | -29.5%
69 | O=C(/C(=N\O)n1cncn1)c1ccc(Cl)cc1Cl | 15.2%
70 | CCc1nn(CC(=O)NCCCN(C)C2CCCCC2)c(=O)c2cc3occc3n12 | 2.42%
71 | COc1ccc(F)c(CN2CCCC(CO)(Cc3cccc(Cl)c3)C2)c1 (centres unmarked) | 11.8%
72 | CC(=O)N1CCN(CCN=CC2=C(O)CC(c3cccs3)CC2=O)CC1 (centres unmarked) | 10.4%
73 | COc1ccc(CC(=O)N2CCC(n3nccc3NC(=O)C3CC3)CC2)cc1 | 13.3%
74 | CCOC(=O)C1CCN(c2c(N3CCN(Cc4ccccc4)CC3)c(=O)c2=O)CC1 | -66.6%
75 | COc1ccc(C(=O)N2CCC(C(=O)Nc3ccc4c(c3)OCO4)CC2)cc1 | -59%
76 | Cc1cc(C)n(CC(=O)c2ccc(Br)cc2)c(=O)c1C#N | -2.8%
77 | COc1ccc(OC)c(NC(=O)COC(=O)C2CCN(C(=O)c3ccc(Cl)cc3)CC2)c1 | -49.1%
78 | CC1CCCCN1CC(O)COc1ccc(OCC(O)CN2CCCCC2C)cc1 (centres unmarked) | 13.5%
79 | CCN(CC(=O)NCc1cccs1)C(=O)COc1cccc(C(F)(F)F)c1 | -7.5%
80 | Cc1cc(C)n2nc(C(=O)N3CCN(c4ccc([N+](=O)[O-])cc4)CC3)nc2n1 | -77.6%
81 | CCOC(=O)C1C(=O)CC(C)(O)C(C(=O)OCC)C1c1ccc(OC)cc1 (centres unmarked) | -0.912%
82 | O=C(CCCCCBr)N1CCC(CC2CC(c3ccc(Cl)cc3)=NO2)(C(=O)NCC2CCCCC2)CC1 (centres unmarked) | -37.5%
83 | Cc1c(C(=O)N2CCN(CCc3ccccn3)CC2)oc2ccc(Cl)cc12 | -84.6%
84 | C[C@]12CCC[C@H](O1)[C@H]([C@@H](O)c1ccccc1)O2 | 16.5%
85 | COc1ccc(C(=O)Oc2ccc(F)cc2C(=O)/C=C/c2ccc(OC)c(OC)c2)cc1 | 0.79%
86 | O=[N+]([O-])c1cc(C(F)(F)F)cc([N+](=O)[O-])c1NN=C1CCCCC1 | 9.66%
